Source: PubChem BioAssay AID1508600 (Functional Genomics Laboratory (NCATS/FGL), 2020)
Screen size: about 53,000 sequences; about 3,700 (7%) were called active.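 Rule for the calls: active = gene knockdowns whose robust z-score for IL-1 alpha signal is at least 2 or at most -2, so actives lie on both sides; inactive = the rest.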 The full list was thinned out, with actives kept by preference.

experiment: Components of the Cytosolic LPS Sensing Pathway: Gene Identification via Genome-wide siRNA Screen; settings: RAW264.7 macrophages, IL-1a HTRF, actives lie on both sides, screened at 100 nM (by protocol), cells primed 5 h with Pam3CSK4 first;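 note: robust z of the log signal after scaling to non-targeting control siRNA wells of the plate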
Summary of the method: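 RAW264.7 mouse macrophages reverse-transfected with single siRNAs (100 nM final) for 48h, primed with Pam3CSK4 for 5 hours, then transfected with LipidA for 24 hour. Supernatant IL-1a read by HTRF; values normalized to negative-control median, log-transformed robust z-scores.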

Sequence	z-score
GGCAACAGUGAAAGAUGAATT against Acnat2	0.0608 (inactive)
GGAGAGAGACACAAGCUUGTT against Map7d1	1.07 (inactive)
CGAAAUUGCUGACUCAGAATT against Arl6ip6	0.549 (inactive)
CCAGUGGUCAUUCUUGUCUTT against Olfr1076	0.314 (inactive)
GGAGAAAGCUUACUGCCUUTT against Lrrc6	-0.959 (inactive)
UGUGCCCUAUAGAACCUGUTT against Krtap13-1	0.394 (inactive)
GGCAGAAUCAGUUGAAAUUTT against Terf2ip	0.917 (inactive)
CGCAGACAACAAAGUAGAATT against Sars	0.738 (inactive)
GCACAAUUGGAAUUGUACATT against Ubqln2	-2.18 (active)
GCUAAUUCCAAGAAAGAAGTT against Lifr	-0.326 (inactive)
GGGCCACACAGAAAUGGUUTT against Ank1	0.994 (inactive)
GGAAAACCAAGACCACAAATT against Hmgn5	1.39 (inactive)
GGGUAUGGUUCUGUUGGCATT against Pxmp4	-1.45 (inactive)
GCUAGUACUAUUACCUGCUTT against Enkd1	2.17 (active)
GGUUCAGUGCUUUGUGUUCTT against Il2rg	-0.541 (inactive)
CGACCUGACUUUUCUUAGGTT against Dynlrb2	0.855 (inactive)
GCAAGGAAAAUCUAUACCGTT against Rgs2	-0.954 (inactive)
GGUAGUCAUACAGAUAUGUTT against Hey2	0.973 (inactive)
GGGAGCGGAGCAAACAUAATT against Olfr1370	0.675 (inactive)
GGGACAAGAAGAACAAGAGTT against Srp14	-1.33 (inactive)
GCGUGCAUAUAUCCAAUGCTT against Tardbp	1.36 (inactive)
GGGAAAUGGUGAAUCACAGTT against Dpp8	2.25 (active)

Sequence	z-score
CCAUUCCUUAAAAGAGCAUTT against Lce1g	1.07 (inactive)
GGCAGAGCUAGAUCAAAUUTT against Retreg1	3.58 (active)
CGCCGGAAGUUCUACCACUTT against Tmem205	0.223 (inactive)
CGCGUGAUUGAUGUUUUACTT against Atxn10	0.793 (inactive)
GGCAGAAGAAGAGUUCAACTT against Atp6v1e1	-1.1 (inactive)
GGAAGAGCAGGAGGAAACATT against Mea1	-2.01 (active)
GGUUCCUCUCAAAAUUCAATT against Gprc6a	3.13 (active)
CCUUAAACUUGGCCGAGGUTT against Trmt112	0.748 (inactive)
CGGACACACAGUUGAUCCGTT against Cct6b	-2.15 (active)
GGGUUUUUGAUGAUGAUUCTT against Htatsf1	-0.66 (inactive)
GGAUAACUCUUUCAAAGACTT against Lrit2	0.768 (inactive)
GGGACUGGCAGAUCUUAUCTT against Gtpbp3	0.817 (inactive)
GGCAGGACGAACAUGGCUATT against Hspb1	1.2 (inactive)
GGCACAGACUAAGGUAUAGTT against Adra2c	-1.51 (inactive)
CCACUGUGCAAGAAGCACGTT against Ldb3	-0.129 (inactive)
GGAGGACAACAGCAAAACATT against Atoh1	-1.01 (inactive)
GGAUCUGAAGGUGAUGUCATT against H2-Q10	-2.72 (active)
GGUUCAUGAUGGAUGACAUTT against Bmerb1	-1.96 (inactive)
GGAAGAUACGUGCAAAAUGTT against Rbms2	-0.562 (inactive)
GCCAGGGACUUGCUAUUGATT against Txlna	-0.24 (inactive)
CCACAGCCAAAUGCACAAGTT against Platr26	0.31 (inactive)
CAGCGGCCGCGCUUCACCGTT against 4930404N11Rik	0.92 (inactive)

Sequence	z-score
GGCUGAGGAGUGGUACUUUTT against Src	-1.13 (inactive)
GGAAGUCAACCGAGUCUUCTT against Sp140	0.011 (inactive)
GGUCGUGUACUCGUUCAGUTT against Pcdh10	2.04 (active)
GGCUAUGGAAACCACCACATT against Nrg3	-1.21 (inactive)
AAGGUUUGGAAACUCAUUGTT against Zbtb25	-1.77 (inactive)
GCCUGUCCUGUGAUGACAUTT against Olfr406	-1.96 (inactive)
GCCUACGUUACCUUGAUCCTT against Slc16a12	0.0774 (inactive)
CGAUUAUGAGCACUAUAUUTT against Ddx20	2.12 (active)
GGAGAACAAAGUAUUGGUGTT against Cacna1f	0.388 (inactive)
GGCCUGAAGACAGACAUGATT against C030016D13Rik	-1.2 (inactive)
CAAUCCUCAACGAUUACAUTT against Ncor1	2.05 (active)
GGUCUUCCAAGGUCAGAAGTT against Cyp2d10	1.5 (inactive)
GGAUAACUGCUUCAUUUCCTT against Agbl1	0.62 (inactive)
CCUGAGUCAGAUUCAUUUATT against Pten	0.292 (inactive)
GGAUUCCUCUAACACAUUUTT against Keg1	2.07 (active)
GGGACCAGAACCACAAACATT against Ghsr	-1.62 (inactive)
GGAUCUUGAGUUGGAGUCCTT against Nupr1l	-0.319 (inactive)
GGCCCAAGAGCAUUCUGGATT against Slc25a19	0.552 (inactive)
GGCUAUCUACAAAAUGGUGTT against Vsnl1	-1.31 (inactive)
GGCAGAGACCUCAAAACCATT against Selplg	-2.33 (active)
GGAUCUCAUACAGAAUCCGTT against Haus4	0.216 (inactive)
GGAUUGUCCACAUGGAACUTT against Ccl27a	-0.112 (inactive)

Sequence	z-score
CCAAAUUGCUUACAUGAUATT against Greb1	1.44 (inactive)
GGACAAUGAAGAUUUGGAATT against Ush2a	-0.669 (inactive)
GGACUCUUUUCUACGUGGATT against Klhl1	2.54 (active)
GCACUUGUGACUAUAAAGUTT against Celf2	0.262 (inactive)
GGAAGGCCCUAGAAAGGACTT against Gm5094	0.209 (inactive)
GGAGAUCCGUUCAAGGGUUTT against Olfr557	0.73 (inactive)
GCACUACAGACACUUUUAGTT against Gm5533	-2.12 (active)
GUUACCUCGUGGAAAGCAUTT against Vmn1r43	-0.345 (inactive)
GGCUGUUUUUGCCGGUAUCTT against Teddm3	1.58 (inactive)
GCAGUGUAUUGGUAAUCAATT against Olfr630	1.44 (inactive)
CCCUGAAUAAGGCUGAUCUTT against Krt32	-0.801 (inactive)
GGAAGCAAGGAAAAUCAUGTT against Lpo	-0.289 (inactive)
CGCAUGUUCAUAGGACUGCTT against Olfr1420	0.453 (inactive)
GCAGUUUGUGGAUAUGUCATT against Treh	0.604 (inactive)
CCAAGUCGGACUUACGGUUTT against Cnpy3	-1.65 (inactive)
GUAUUUUACACUCUUGUGGTT against Olfr898	-2.31 (active)
GGGUUCGAGGAAAAGGAAGTT against Acsf3	0.65 (inactive)
GGAGUGGAAGAAGAAGUAUTT against Agap3	0.177 (inactive)
CGAAAGCAUUGCCUACUUUTT against Anks3	0.843 (inactive)
GGAGUGAAGGCCAGCUGAATT against Son	-0.848 (inactive)
GGUAUGCAUGAACAUAAUGTT against Prl7c1	0.788 (inactive)
CCGAGAACCUUAAACUCCCTT against Sowahc	0.161 (inactive)

Sequence	z-score
GGAAUACGACAGAACUCCATT against Extl1	0.218 (inactive)
GCACGGAUUAAUGUGAUGATT against Ilk	0.406 (inactive)
GGCAGUGGAGUGUAUGGAUTT against Popdc2	-0.531 (inactive)
CCUACGAGUUUUGCAUUUATT against Slc25a51	-2.46 (active)
CUUCUUGGUGGGUCUGACUTT against Taar7e	-2.63 (active)
GCCAGAGUGUCGAAUAUCATT against Dll4	-0.417 (inactive)
GGAGCUGCUGUUAAUUCCATT against Col5a3	1.3 (inactive)
GGAGCUUAGAGGAACGAAUTT against Cyp2j9	1.4 (inactive)
CCCUGACCUUCAGAUUGUGTT against Olfr788	0.14 (inactive)
CGUGGACUUAAUAUUUCAGTT against Btbd7	0.685 (inactive)
GGAAGUUACUGUGAGAUAATT against Mtbp	0.265 (inactive)
CCAUUCGAGAUGAGAAGAATT against Gcc1	-0.287 (inactive)
GCAAGACCGAAGUCACGGATT against Krt19	2.87 (active)
CGAGCUUAUCAUCAGCGACTT against Polr2f	-2.74 (active)
GUUACUUUGAUGUUGUCUATT against Pdgfrl	0.817 (inactive)
GGAAACAAGGGACUCUGUATT against Col4a4	0.906 (inactive)
GGGACUCGAGUUUCAUCUATT against Casc1	0.768 (inactive)
GGUCUUAUGUAAGUGGUAUTT against Ociad1	-2.03 (active)
GGCUAUUACCAUGGCCACUTT against Smim5	-2.85 (active)
GGUCAAAAUAGAAGGAGUATT against Klhl4	0.124 (inactive)
